Out of some 96,000 compounds screened, about 20,000 (21%) were called active. Only a sample is shown. Unmarked numbers belong to inactive results.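 How the source made its calls: active means CYP2C19 inhibition above a set limit at 5 µM in the primary screen (cut at about 50% in these data); inactive means the rest.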
target: Cytochrome P450 2C19 (Homo sapiens) (UniProt P33261); assay: blockers of cytochrome P450 2C19 activity – biochemical, luminescence, ADME assay, primary screen (AID 778); details: CYP2C19 Supersomes, luciferin-H EGE luminescence, 30 min; at 5 µM; hits give high values;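 further: plate controls were negative control wells for no effect and 2.5 mM tranylcypromine positive control for full effect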
Sequence (P33261 whole entry, looked up): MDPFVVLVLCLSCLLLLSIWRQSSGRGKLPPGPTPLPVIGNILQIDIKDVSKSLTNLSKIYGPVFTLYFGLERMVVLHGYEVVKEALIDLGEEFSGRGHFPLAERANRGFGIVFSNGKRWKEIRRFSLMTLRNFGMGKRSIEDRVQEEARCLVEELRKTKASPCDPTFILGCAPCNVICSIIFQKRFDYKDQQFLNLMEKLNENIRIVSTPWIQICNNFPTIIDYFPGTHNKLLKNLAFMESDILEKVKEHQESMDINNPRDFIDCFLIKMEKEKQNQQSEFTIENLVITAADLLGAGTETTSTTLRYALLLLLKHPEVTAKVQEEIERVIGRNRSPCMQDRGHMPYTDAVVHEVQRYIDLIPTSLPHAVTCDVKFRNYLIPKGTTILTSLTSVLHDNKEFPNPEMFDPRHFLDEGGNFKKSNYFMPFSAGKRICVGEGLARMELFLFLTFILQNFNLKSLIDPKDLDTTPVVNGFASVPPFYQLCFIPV

SMILES | inhibition
Cn1c(=O)c2c(n(Cc3ccccc3)c1=O)NC(=O)C2CC(=O)N1CCc2ccccc2C1 (stereo unspecified) | -9.3%
Nn1c(SCC(=O)NC2CCCC2)nnc1-c1ccccc1F | 21.3%
O=C(Nc1ccccc1)OCc1cn(-c2ccc(Cl)cc2)nn1 | -1.4%
CCOc1cc(NC(=O)c2ccco2)c(OCC)cc1NC(=O)COc1ccccc1 | 24.6%
Nc1nnc(C2CCCC2)s1 | 8.1%
CCc1nnc(NC(=O)CSc2nnc(COc3ccc(C#N)cc3)n2-c2ccccc2)s1 | 4.5%
CC(=O)N1CC2(C)CN(C(C)=O)CC(C)(C1)C2=O | 79.3% (active)
CCn1c(=O)cc(O)c2ccccc21 | -18.1%
COCc1cc(C)nc2sc(C(=O)NC3CCCCC3)c(N)c12 | -2.5%
COc1cccc(C2/C(=C(/O)c3ccncc3)C(=O)C(=O)N2CCCN(C)C)c1 (stereo unspecified) | -12.6%
Cn1c(=O)cc(SCC(=O)N2CCN(C(=O)c3ccco3)CC2)c2ccccc21 | -17%
Cc1ccc(C(=O)N/C(=C/C=C/c2ccccc2)C(=O)NCc2ccco2)cc1 | 50.8% (active)
C/C(=C\C(=O)c1ccccc1)Nc1cccc(O)c1 | 10.3%
Cc1ccc(C(c2nnnn2C(C)(C)C)N2CCc3ccccc3C2)cc1 (stereo unspecified) | 14.4%
O=[N+]([O-])c1ccc(N2CCN(S(=O)(=O)c3ccc4ccccc4c3)CC2)cc1NCc1ccco1 | 19.1%
COc1nc(Oc2ccc(=O)n(C)n2)nc(N(C)C)n1 | -17.1%
N#Cc1ccccc1-n1c(N)c(C(=O)N2CCCC2)sc1=S | 17.2%
CCOC(=O)N1CCC(NC(=O)CN2C(=O)COc3ccc(C(C)(C)C)cc32)CC1 | 10.8%
COc1cc(Cl)c(C)cc1NC(=O)CSc1nnc(-c2cccnc2)n1Cc1ccco1 | 60.5% (active)
O=C(NCc1ccc(Cl)c(Cl)c1)c1cccnc1 | 62.7% (active)
CC(=O)N(CC1CCCO1)C1(C(=O)NC2CCCC2)CCCCC1 (stereo unspecified) | 3.8%
Cc1cc2nnc(SCC(=O)N3CCN(c4ccccc4)CC3)n2c(N)n1 | -9.1%

SMILES | inhibition
O=C(CSc1nc2ccccc2[nH]1)c1cccs1 | 42.5%
CCC(C)(C)n1nnnc1C(c1cccs1)N1CCN(Cc2ccccc2)CC1 (stereo unspecified) | 61.8% (active)
COc1ccc(C(=O)NN(C)c2nc(-c3ccccc3)cc(C)c2S(C)(=O)=O)cc1 | 10.6%
NC(=O)C1CC=CCC1C(=O)OCC(Cl)=C(Cl)Cl (stereo unspecified) | 22%
CCCCNC(=O)OC(C)CNC(=O)OC (stereo unspecified) | 2.3%
Cn1c(CN2CCOCC2)nc2cc(NC(=O)c3ccc(Cl)cc3)ccc21 | 4.8%
O=c1c2c(nc3nc[nH]n13)CCC2 | -17.9%
O=C(Nc1ccc2c(c1)OCO2)C1CC(c2c(F)cccc2Cl)=NO1 (stereo unspecified) | 92.7% (active)
O=C(Cn1ccc([N+](=O)[O-])n1)NCc1cccs1 | 0.6%
Cc1ccccc1OCC(=O)Nc1ccc(N2CCN(C(=O)C(C)C)CC2)c(Cl)c1 | 42.7%
CCOC(=O)c1sc2nc(SC)nc(-c3ccccc3)c2c1N | 6.9%
CC(C)(C)NC(=O)c1cc(NC(=O)c2ccco2)cc(NC(=O)c2ccco2)c1 | 20.8%
COc1ccc(N(CC(=O)N/N=C/c2cccc3c2OCCO3)S(=O)(=O)c2ccc(NC(C)=O)cc2)cc1 | 33.4%
C=C(C)C(=O)Nc1cccc(C(C)=O)c1 | -1.5%
O=C1NC(c2cc3c(cc2Cl)OCO3)Oc2ccccc21 (stereo unspecified) | 55.5% (active)
CCC(=O)Oc1cccc(C(=O)Nc2ccc(-c3nnc(-c4ccco4)o3)cc2)c1 | 48.6%
CCN(CC)c1nc(-c2ccccc2)cc(C(F)(F)F)c1C#N | 11.4%
COc1ccc(-n2nnnc2SCC(=O)c2ccc(OC)c(OC)c2)cc1 | 66.5% (active)
CCCC(CCC(=O)OC)(C(=O)OCC)c1csc(N)n1 (stereo unspecified) | 73.6% (active)
COc1ccc2[nH]c(=O)c(CN(CC3CCCO3)C(=O)Nc3ccccc3)cc2c1 (stereo unspecified) | 32.6%
O=C(Nc1cccn(Cc2c(Cl)cccc2Cl)c1=O)c1ccc(Cl)cc1 | 79.9% (active)
Cc1ccc(NC(=O)COc2ccc(-n3ccnc3)cc2)cc1Cl | 99.2% (active)

SMILES | inhibition
CSCCC(NC(N)=O)C(=O)N(C)CC(=O)Nc1ccc(C)cc1 (stereo unspecified) | 3.3%
CN1OC(COC(=O)c2ccc(Cl)cc2)CC1c1ccccc1 (stereo unspecified) | 74.5% (active)
Cc1ccc(Cc2cnc(NC(=O)/C(C#N)=C/c3ccc(-c4cccc([N+](=O)[O-])c4)o3)s2)cc1 | -3.9%
CN1C(=O)CC(N2CCN(c3ccccn3)CC2)C1=O (stereo unspecified) | 17.8%
CCc1cc2c(N3CCN(c4nnc(CC)s4)CC3)ncnc2s1 | 52.3% (active)
O=C(Nc1ccccc1-c1nnn(CC(=O)N2CCN(c3ccccc3)CC2)n1)c1cccs1 | 47.5%
COc1ccc(-n2nnc3c(=O)n(CC(=O)N4CCC(Cc5ccccc5)CC4)cnc32)cc1 | 4.8%
COc1ccc(NC(=O)c2cccc(NC(=O)c3ccco3)c2)c(OC)c1 | 15.1%
CC1(C)CC(=O)C=C(NCc2ccncc2)C1 | 31.5%
Cc1ccc(-n2c(N)c(C(=O)N3CCOCC3)sc2=S)c(C)c1 | 20.4%
O=C(NCc1ccco1)C1CCCN(S(=O)(=O)c2cnc[nH]2)C1 (stereo unspecified) | 55.3% (active)
CC(C)OC(=O)C(C#N)c1nc2ccccc2nc1N1CCN(Cc2ccc3c(c2)OCO3)CC1 (stereo unspecified) | 2.4%
COc1ccc(NC(=O)c2c(C)oc3c2CCCC3)cc1 | 24.5%
CCOC(=O)c1c(C)[nH]c(C(=O)NCc2ccccc2OC)c1C | 44.3%
O=P(c1ccc2c(c1)OCCO2)(N1CCOCC1)N1CCOCC1 | 21.2%
Cn1ncc(Br)c1C(=O)NCc1cccs1 | 11.1%
CSc1ccccc1C(=O)Nc1cccc(C(C)=O)c1 | 3.3%
COc1cccc(C(=O)Nc2ccc(N3CCCC3)cc2)c1 | 48.4%
C=CCNC(=O)C1CC=CCC1C(=O)O (stereo unspecified) | -11.3%
CCc1nnc(NC(=O)c2nc3nccc(C)n3n2)s1 | 0.6%
CCCCCCSc1nsc(N)n1 | 45.3%
CN1c2ccccc2-c2nc3ccccc3n2C1c1ccco1 (stereo unspecified) | 14.2%

SMILES | inhibition
CCOCCOC(=O)C1=C(C)N(C)C(=O)NC1c1ccccc1F (stereo unspecified) | 47.5%
O=C(Nc1ccc(N2CCN(C(=O)c3ccccc3)CC2)c(Cl)c1)c1cccnc1 | 22.7%
C/C(N)=C(\C#N)C(=O)NCCc1ccccn1 | -6.3%
COc1ccc(OC)c(CN2C(=O)CCC2(C)C(=O)NC2CCCCCC2)c1 (stereo unspecified) | 18.1%
CCOc1cc(CO)ccc1OCC(=O)N1CCCCC1 | 20.7%
COC(=O)c1ccc(NC(=O)CSc2nnc(Cc3cccn3C)n2-c2ccc(F)cc2)cc1 | 22.5%
O=C(CCC(=O)OCC(F)(F)C(F)F)NCc1ccccc1 | 71.6% (active)
COc1ccc(NS(=O)(=O)c2ccc(NC(=S)NC(=O)CC(C)C)cc2)cc1 | 25.1%
CC(Oc1ccc(Cl)cc1)c1ccnn1S(C)(=O)=O (stereo unspecified) | 69.5% (active)
Cn1c(SCC(=O)Nc2cccc(NC(=O)c3cccs3)c2)nnc1-c1ccncc1 | 54% (active)
CC(CCc1ccccc1)NC(=O)c1ccc(Br)o1 (stereo unspecified) | 57.2% (active)
CCSc1nnc(NC(=O)Cc2ccccc2OC)s1 | 36.5%
COc1cc(C2C(C(=O)Nc3ccc(F)cc3)=C(C)Nc3nc(CCCO)nn32)cc(OC)c1OC (stereo unspecified) | 11.1%
COCCNCCOCCOc1cccc(OC)c1 | 10.2%
Cc1nc2ccc(NC(=O)N3CCC(c4ccccc4)C3)cc2nc1C (stereo unspecified) | 28.5%
CCOc1ccc(C(CCc2ccccc2)NC(=O)c2ccc(OC)c(OC)c2)cc1OCC (stereo unspecified) | 56.7% (active)
Cc1ccc2cccc(O)c2[n+]1[O-] | 1.9%
O=C1CCN(C(=O)Nc2ccccc2)N1 | -3.2%
O=C(Cn1nc(C(F)(F)F)c2c1CCC2)NCc1ccc(F)cc1 | 45.9%
C=CCn1c(SCC(=O)/C(C#N)=C(\C)N)nc2sc(C)c(C)c2c1=O | 6.6%
COc1ccc(Nc2nc(-c3ccccc3)cs2)cc1 | 35.2%
Cc1ccc(Oc2ccc3c(c2)C(=O)N(c2cccc4cccnc24)C3=O)cc1 | -1.5%

SMILES | inhibition
Nc1nnnn1/N=C/c1cccs1 | 1.7%
CCOC(=O)N1CCN(C(=O)c2cnc3n(c2=O)CCS3)CC1 | -15.9%
O=C(Oc1ccc(-c2nc(-c3ccccn3)no2)cc1)c1ccccc1 | 99.5% (active)
CC(=O)C1C(c2cccc(Oc3ccccc3)c2)NC(=O)NC1(O)C(F)(F)F (stereo unspecified) | 24.4%
CC(=O)Cc1nsc(NC(=O)c2ccc(COc3ccc(C)cc3)o2)n1 | 22.2%
Cc1nnc(SCC(=O)N2CCc3ccccc3C2)s1 | 42.5%
CCOc1ccc(C(=O)NC(C(=O)NCc2ccccn2)C(C)C)cc1 (stereo unspecified) | 26.7%
COc1ccc(OC)c(C(=O)c2coc3ccc(OC)cc23)c1 | 89.7% (active)
CCOc1cc2[nH]c(=S)n(Cc3ccc(C(=O)NCCOC)cc3)c(=O)c2cc1OCC | -10.8%
Cc1ccc(C(=O)N2CCCC2)c(F)c1F | 9.6%
O=C(/C=C/Sc1ncn[nH]1)c1ccc(Cl)cc1 | 38.2%
Cc1ccc(-c2csc(NC(=O)Cc3cccs3)n2)cc1C | 10%
Cc1ccc(CCN2CC(C(=O)O)CC2=O)cc1 (stereo unspecified) | -0.5%
CC(C)(CNC(=O)c1cc(=O)[nH]c2ccccc12)N1CCOCC1 | 4.2%
COc1ccc(C(=O)Nc2ccccc2C(=O)N/N=C/c2ccccc2OC)cc1 | -5.9%
CCCCC(=O)Nc1nc(C)c(-c2csc(Nc3ccc(Cl)cc3)n2)s1 | 45.9%
COc1ccccc1N(C)S(=O)(=O)c1ccc(C(=O)N2CCC(C(N)=O)CC2)cc1 | 8.7%
Cc1cc(C)c2cc(CN(Cc3cccs3)Cc3nnnn3CC3CCCO3)c(=O)[nH]c2c1 (stereo unspecified) | 84.5% (active)
